Hit rate of the full screen: of about 50,000 compounds, about 800 (1.6%) showed an effect of 50% or more. Shown is part of a subset that was picked to be rich in strong results.

For this experiment, the target named is Bcl-2-like protein 10 (Homo sapiens) (UniProt Q9HD36). Description: Phenotype converters, Bcl-B/TR3 peptide binding displacement, primary biochemical FP (AID 1240).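 Note: 0% = Bcl-B with tracer peptide and DMSO and 100% = tracer peptide lacking Bcl-B.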 The following applies: GST-Bcl-B / FITC-TR3 peptide fluorescence polarization; stronger effect = higher value; compound at 3.75 mg/L.
Chain of Bcl-2-like protein 10 (Homo sapiens) (Q9HD36 whole entry, looked up): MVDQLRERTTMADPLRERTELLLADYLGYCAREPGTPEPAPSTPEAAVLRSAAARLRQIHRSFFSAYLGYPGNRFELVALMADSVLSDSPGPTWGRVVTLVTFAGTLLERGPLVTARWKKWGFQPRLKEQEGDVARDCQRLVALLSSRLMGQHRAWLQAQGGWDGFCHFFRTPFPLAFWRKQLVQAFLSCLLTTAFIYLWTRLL
With `O=C1NC(=O)C(=Cc2ccc(-c3ccc([N+](=O)[O-])cc3Cl)o2)C(=O)N1`, the displacement stood at 66.8%.

For `O=C1NC(=O)N(c2ccccc2Cl)C(=O)C1=Cc1ccccc1`, the displacement worked out at 12.8%.

Take `O=Cc1cn(Cc2cccc3ccccc23)c2ccccc12`: the displacement stood at -2.4%.

Take `CCCCn1c(=O)c(C(=O)Nc2ccc(I)cc2)c(O)c2ccccc21`: the displacement was 7.1%.

With `O=C(Cn1c[n+]([N-][N+](=O)[O-])cn1)Nc1ccc(NC(=O)Cn2c[n+]([N-][N+](=O)[O-])cn2)cc1`, the displacement worked out at 59.6%.

With `O=C(Nc1ccc(Cl)c(-c2nc3ncccc3o2)c1)c1cccc(OCc2ccccc2)c1`, the displacement is -2.6%.

With `COc1ccccc1-n1c(/C=C/c2ccccc2O)nc2ccccc2c1=O`, the displacement was -6%.

As for `Cc1ccc(N2C(=O)CC(=O)NC2=S)cc1`, the displacement was determined as 5.6%.

For `COc1ccccc1-n1c(/C=C/c2ccc(O)cc2)nc2ccccc2c1=O`, the displacement was determined as 119%.

With `COc1ccccc1-n1c(/C=C/c2ccc(O)c(O)c2)nc2ccccc2c1=O`, the displacement was found to be -24.6%.

As for `CCNc1cc2oc(=O)cc(C(F)(F)F)c2cc1C`, the displacement came out at 105%.

With `CN1C(=O)C(=Cc2cn(Cc3ccc(F)cc3)c3ccccc23)C(=O)N(C)C1=O`, the displacement is 138%.

For `Cc1cc(C=C2C(=O)NC(=S)NC2=O)c(C)n1-c1ccccc1`, the displacement amounted to 104%.

Regarding `O=C1NC(=O)C(=Cc2ccc(N3CCOCC3)cc2)C(=O)N1`, the displacement worked out at 78.9%.

`C(=NCCCN1CCOCC1)c1c[nH]c2ccccc12`: the displacement is 2.6%.

On to `COc1ccccc1-n1c(/C=C/c2ccco2)nc2ccccc2c1=O`, for which the displacement turned out to be -36%.

Consider `O=c1c2ccccc2nc(-c2ccccc2F)n1-c1cccc(Cl)c1`, for which the displacement was -2.3%.

For the molecule `COc1ccc(CN2C(=O)NC(=O)/C(=C\c3ccoc3)C2=O)cc1`, the displacement turned out to be -114%.

Take `CC(C)CCn1c(=O)c(C(=O)Nc2ccc(I)cc2)c(O)c2ccccc21`: the displacement amounted to 7.1%.

Take `O=c1oc2ccccc2c2c1C(c1ccc(Cl)cc1)c1c(c3ccccc3oc1=O)O2`: the displacement is 10.3%.

For `O=c1c2ccccc2[nH]c(=S)n1-c1ccccc1`, the displacement was -9.7%.

For the molecule `CN1C(=O)NC(=O)/C(=C/c2ccc(-c3ccc([N+](=O)[O-])cc3Br)o2)C1=O`, the displacement is -9.1%.

On to `Cc1cc(/C=C2\C(=O)NC(=O)N(c3ccc(Cl)cc3)C2=O)c(C)n1C`, for which the displacement was 1.7%.

`COc1ccc(N2C(=O)NC(=O)/C(=C/c3ccc(SC)cc3)C2=O)cc1`: the displacement stood at -9.4%.

`CN1C(=O)NC(=O)/C(=C\c2ccc(C(=O)O)cc2)C1=O`: the displacement was 1.8%.

Consider `O=C1NC(=O)N(c2ccc(Cl)cc2)C(=O)/C1=C\c1cc(Br)cc(Cl)c1O`, for which the displacement amounted to 4.8%.

Take `COc1ccccc1CN1CCN(Cc2ccccc2F)CC1`: the displacement was -5.2%.

`COc1cccc(/C=C2/C(=O)NC(=O)N(c3cccc(C)c3)C2=O)c1O`: the displacement was 3.1%.

On to `CCc1ccc(/C=C2/C(=O)NC(=O)N(c3ccc(OC)cc3)C2=O)cc1`, for which the displacement is -18.1%.

For the molecule `CCC1CN(C)CCC1(O)c1ccccc1` (stereo unspecified), the displacement was -6.1%.

For `O=c1c2ccccc2nc(/C=C/c2ccc(O)c(O)c2)n1-c1ccccc1`, the displacement was 1.9%.

`C=CCN1C(=O)NC(=O)/C(=C/c2ccc(-c3cc([N+](=O)[O-])ccc3Cl)o2)C1=O`: the displacement came to 84.3%.

Take `Cc1nc2cc([N+](=O)[O-])ccc2c(=O)n1-c1ccc(Cl)cc1`: the displacement is 71.3%.

Turning to `COc1ccc(N2C(=O)NC(=O)/C(=C/c3cc4c(cc3Cl)OCO4)C2=O)cc1`, the displacement is 81.5%.

For the molecule `O=C(Nc1ccc(Br)cc1C(=O)c1ccccc1)c1ccc(F)cc1`, the displacement was 8.4%.

Turning to `Cc1ccc(N2C(=O)NC(=O)/C(=C\c3ccccc3OCc3ccc(C(=O)O)cc3)C2=O)cc1`, the displacement worked out at -9.2%.

For the molecule `O=C1NC(=O)C(=Cc2ccc(-c3cc([N+](=O)[O-])ccc3O)o2)C(=O)N1`, the displacement worked out at 109%.

`COc1cccc(-n2c(/C=C/c3ccc(O)c(O)c3)nc3ccccc3c2=O)c1`: the displacement is 27.7%.

On to `C=CCc1cc(/C=C2\C(=O)NC(=O)N(c3cc(C)cc(C)c3)C2=O)cc(OC)c1O`, for which the displacement was -5.3%.

As to `O=C(ON1CC1(C(F)(F)F)C(F)(F)F)c1ccccc1` (stereo unspecified), the displacement was 3.2%.

For the molecule `O=C1NC(=S)NC(=O)C1=Cc1cccc(OS(=O)(=O)c2ccc3ccccc3c2)c1`, the displacement worked out at 3.4%.

Turning to `Cc1cc(C)cc(-n2c(C)cc(C=C3C(=O)NC(=O)NC3=O)c2C)c1`, the displacement was 13.1%.

For the molecule `CCOc1cc(C)cc2oc(=O)c3c(c12)CCC3`, the displacement was determined as -1.5%.

Take `CN(C)c1ccc(/C=C2\C(=O)NC(=O)N(c3ccccc3Cl)C2=O)cc1`: the displacement came to 9.7%.

Regarding `COc1ccccc1OCCn1cc(C=C2C(=O)NC(=O)NC2=O)c2ccccc21`, the displacement was found to be 38.7%.

As to `COc1cccc(N2C(=O)CC(=O)NC2=O)c1`, the displacement was -8.2%.

`COc1ccc(OCC(=O)Nc2ccc(Br)cc2C(=O)c2ccccc2)cc1`: the displacement was found to be -8.4%.

In the case of `O=C1NC(=O)N(Cc2ccccc2)C(=O)/C1=C/c1ccc2c(c1)OCO2`, the displacement amounted to 13.8%.

As for `Cc1cc(Cl)ccc1OCC(=O)N1CCN(C)CC1`, the displacement was found to be -6.7%.

Take `O=C(O)Cn1cc(/C=C2\C(=O)NC(=O)N(c3ccc(Cl)cc3)C2=O)c2ccccc21`: the displacement was found to be -16.9%.

For `COc1cccc(-n2c(/C=C/c3ccco3)nc3ccccc3c2=O)c1`, the displacement is 106%.

For `COC(=O)C(=O)/C(=C\c1ccc(-c2ccccc2[N+](=O)[O-])o1)C(=O)c1ccccc1`, the displacement came out at 56.7%.

Regarding `O=C1NC(=O)N(Cc2ccccc2)C(=O)/C1=C\C=C\c1ccco1`, the displacement is 11.3%.

`COc1cc(C=C2C(=O)NC(=O)NC2=O)ccc1OCc1ccc(C(=O)O)cc1`: the displacement is 0.6%.

As for `O=C1Nc2ccccc2/C1=C/c1nc2ccc(I)cc2c(=O)n1-c1ccccc1`, the displacement turned out to be 4.5%.

For `CN1C(=O)C(=Cc2ccccc2Cl)C(=O)N(C)C1=O`, the displacement is -0.3%.

For the molecule `O=C1NC(=S)NC(=O)C1=Cc1ccc(-c2cc(Cl)c([N+](=O)[O-])cc2Cl)o1`, the displacement is 19.3%.

For the molecule `Cc1ccc(-n2c(/C=C3/C(=O)Nc4ccc(Br)cc43)nc3ccccc3c2=O)cc1`, the displacement is 4.3%.

Regarding `CN=C(C)c1c(O)n(C)c(=S)n(C)c1=O`, the displacement turned out to be 8.8%.

Take `CCOC(=O)c1ccc2c(c1)n(Cc1ccccc1)c(C)[n+]2CC`: the displacement was determined as -14.9%.

Consider `O=C1c2ccccc2-c2onc3c(Br)cc(N4CC4)c1c23`, for which the displacement turned out to be 178%.

As for `Cc1ccc(/C=C2/C(=O)NC(=O)N(c3ccc(Cl)cc3)C2=O)o1`, the displacement was 36.2%.

Turning to `O=c1c2ccccc2nc(-c2cccs2)n1-c1ccccn1`, the displacement is 19.3%.

On to `Cc1cccc(N2C(=O)NC(=O)/C(=C/c3ccc(-c4ccc([N+](=O)[O-])cc4C)o3)C2=O)c1`, for which the displacement is 76.7%.

As to `COC(=O)COc1ccc(/C=C2\C(=O)NC(=S)N(c3ccc(C)cc3)C2=O)cc1OC`, the displacement was -13.5%.

With `CN1C(=O)NC(=O)/C(=C/c2ccc(-c3ccccc3[N+](=O)[O-])o2)C1=O`, the displacement was determined as 35.6%.

As for `Cc1ccc(NC(=O)C2C(C)(C)C2(C)C)cc1C`, the displacement was found to be 6.9%.

As to `COc1cc(OC)c(OC)cc1CN1CCN(C(=O)COc2ccccc2)CC1`, the displacement is -13.1%.

For `CN1C(=O)C(=Cc2cccc(OCCOc3ccc([N+](=O)[O-])cc3)c2)C(=O)N(C)C1=O`, the displacement worked out at 6.4%.

On to `Cc1ccc(-n2c(C)cc(/C=C3/C(=O)NC(=O)N(C)C3=O)c2C)cc1`, for which the displacement worked out at -10.4%.

As to `COc1ccc(-c2ccc(C=C3C(=O)NC(=S)NC3=O)o2)c([N+](=O)[O-])c1`, the displacement was found to be 34.1%.

For `O=C1NC(=O)C(=Cc2ccc3c(c2)OCO3)C(=O)N1`, the displacement came out at 0.3%.

Regarding `CCC(C)N1CCN(C(=O)COc2ccc(Cl)cc2)CC1` (stereo unspecified), the displacement stood at 9.2%.

With `COc1ccc(OC)c(N2C(=O)CC(=O)NC2=O)c1`, the displacement is -5.1%.

As for `Cc1nc2ccc(I)cc2c(=O)n1-c1ccc([N+](=O)[O-])cc1Cl`, the displacement is 13%.

`COc1ccc(N2C(=O)NC(=O)/C(=C/c3cn(CC(=O)Nc4ccccc4)c4ccccc34)C2=O)cc1`: the displacement stood at 88.8%.

`COC(=O)N1[C@H](c2ccccc2)[C@@H]1c1ccccc1`: the displacement is 11.9%.

With `Cc1cc(C)cc(N2C(=O)NC(=O)/C(=C\C=C\c3ccccc3)C2=O)c1`, the displacement was 42.9%.

`Cc1ccc(-n2c(/C=C/c3ccc(O)c(O)c3)nc3ccccc3c2=O)cc1`: the displacement was 54.7%.

In the case of `Cc1cc([N+](=O)[O-])c(C)cc1-c1ccc(C=C2C(=O)NC(=O)NC2=O)o1`, the displacement stood at 8.4%.

In the case of `O=[N+]([O-])c1ccc(CCNC2CCCCC2)cc1`, the displacement is 3.9%.

Take `O=C(Cn1c[n+]([N-][N+](=O)[O-])cn1)Nc1ccc([N+](=O)[O-])cc1`: the displacement is 16.4%.

With `CC(C(=O)c1ccc(Cl)cc1Cl)n1cncn1` (stereo unspecified), the displacement came out at -2.3%.

Turning to `Cc1cc(C=C2C(=O)NC(=O)NC2=O)c(C)n1C`, the displacement turned out to be 2.4%.

`Cc1ccccc1-n1c(CN2C(=O)c3ccccc3C2=O)nc2ccccc2c1=O`: the displacement is -9.6%.

For `Cc1cc(C=C2C(=O)NC(=S)NC2=O)c(C)n1-c1ccc(F)cc1`, the displacement was determined as 3.8%.

As to `CCn1cc(C=C2C(=O)NC(=O)NC2=O)c2ccccc21`, the displacement stood at 12.6%.

`Cc1cc(C=C2C(=O)NC(=S)NC2=O)c(C)n1-c1ccc(Cl)cc1`: the displacement amounted to 36.9%.

For the molecule `CN1C(=O)NC(=O)/C(=C/c2cn(C)c3ccccc23)C1=O`, the displacement was 108%.

For the molecule `O=C1NC(=O)N(c2cccc(Br)c2)C(=O)/C1=C/c1ccco1`, the displacement was determined as 5.2%.

As to `Cc1cc(-c2ccc(C=C3C(=O)NC(=O)NC3=O)o2)ccc1[N+](=O)[O-]`, the displacement turned out to be 13.1%.

For the molecule `CC1(C)C(C(=O)Nc2cccc3ccccc23)C1(C)C`, the displacement worked out at 3.9%.

Regarding `N#CC(C#N)=Cc1cccc2ccccc12`, the displacement was 5.7%.

`O=c1[nH]c(=O)n(Cc2ccccc2)c(O)c1C=C1C=Nc2ccccc21`: the displacement was 8.6%.

As to `O=C(N/N=C1/CN2CCC1CC2)c1ccc(O)cc1`, the displacement was 17.8%.

With `CN1C(=O)C(=Cc2ccc(-c3cc(C(=O)O)ccc3Cl)o2)C(=O)N(C)C1=O`, the displacement was found to be -2.5%.

With `COc1ccc(C=C2C(=O)NC(=S)NC2=O)cc1OCc1ccccc1Cl`, the displacement is 8.2%.

For the molecule `COc1ccc(OC)c(-n2c(O)c(C=C3C=Nc4ccccc43)c(=O)[nH]c2=O)c1`, the displacement stood at 118%.

With `COc1ccc(N2C(=O)NC(=O)/C(=C/c3ccc(-c4cccc(Cl)c4)o3)C2=O)cc1`, the displacement is 69%.

For the molecule `Cc1ccc(N2C(=O)NC(=O)/C(=C\C=C\c3ccccc3)C2=O)cc1`, the displacement was found to be 21.4%.

For `O=C1NC(=O)N(c2cccc(Br)c2)C(=O)/C1=C/c1ccc(-c2ccc(C(=O)O)cc2)o1`, the displacement was -56.7%.

`CN1C(=O)NC(=O)/C(=C\c2cc3c(cc2Cl)OCO3)C1=O`: the displacement is 0.4%.

As for `Cc1cc(/C=C2/C(=O)NC(=O)N(C)C2=O)c(C)n1-c1ccccc1`, the displacement came to 49.3%.

With `O=C1NC(=O)C(=Cc2ccccc2)C(=O)N1`, the displacement stood at -4.2%.

Take `O=C1c2ccccc2NC(c2ccccc2F)N1c1ccccc1` (stereo unspecified): the displacement was -0.3%.

As to `COc1cc(C=C2C(=O)N(C)C(=O)N(C)C2=O)ccc1OCCOc1ccccc1`, the displacement is 54.3%.

(Values after PubChem BioAssay AID1240 (Sanford-Burnham Center for Chemical Genomics, 2008).)
